The whole screen tested about 310,000 compounds, of which about 14,000 (4.5%) showed an effect of 50% or more. The effect is printed as a negative number. This excerpt belongs to a sample that is enriched for strong results.
target: human ether-à-go-go-related gene (hERG) potassium channel (human, UniProt Q12809); test: primary screen, population patch clamp on CHO cells stably expressing hERG; higher = less effect of the substance
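Also: peak tail current of the secondary pulse compared with the same well before compound.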

Sequence of human ether-à-go-go-related gene (hERG) potassium channel (Q12809 whole entry, looked up): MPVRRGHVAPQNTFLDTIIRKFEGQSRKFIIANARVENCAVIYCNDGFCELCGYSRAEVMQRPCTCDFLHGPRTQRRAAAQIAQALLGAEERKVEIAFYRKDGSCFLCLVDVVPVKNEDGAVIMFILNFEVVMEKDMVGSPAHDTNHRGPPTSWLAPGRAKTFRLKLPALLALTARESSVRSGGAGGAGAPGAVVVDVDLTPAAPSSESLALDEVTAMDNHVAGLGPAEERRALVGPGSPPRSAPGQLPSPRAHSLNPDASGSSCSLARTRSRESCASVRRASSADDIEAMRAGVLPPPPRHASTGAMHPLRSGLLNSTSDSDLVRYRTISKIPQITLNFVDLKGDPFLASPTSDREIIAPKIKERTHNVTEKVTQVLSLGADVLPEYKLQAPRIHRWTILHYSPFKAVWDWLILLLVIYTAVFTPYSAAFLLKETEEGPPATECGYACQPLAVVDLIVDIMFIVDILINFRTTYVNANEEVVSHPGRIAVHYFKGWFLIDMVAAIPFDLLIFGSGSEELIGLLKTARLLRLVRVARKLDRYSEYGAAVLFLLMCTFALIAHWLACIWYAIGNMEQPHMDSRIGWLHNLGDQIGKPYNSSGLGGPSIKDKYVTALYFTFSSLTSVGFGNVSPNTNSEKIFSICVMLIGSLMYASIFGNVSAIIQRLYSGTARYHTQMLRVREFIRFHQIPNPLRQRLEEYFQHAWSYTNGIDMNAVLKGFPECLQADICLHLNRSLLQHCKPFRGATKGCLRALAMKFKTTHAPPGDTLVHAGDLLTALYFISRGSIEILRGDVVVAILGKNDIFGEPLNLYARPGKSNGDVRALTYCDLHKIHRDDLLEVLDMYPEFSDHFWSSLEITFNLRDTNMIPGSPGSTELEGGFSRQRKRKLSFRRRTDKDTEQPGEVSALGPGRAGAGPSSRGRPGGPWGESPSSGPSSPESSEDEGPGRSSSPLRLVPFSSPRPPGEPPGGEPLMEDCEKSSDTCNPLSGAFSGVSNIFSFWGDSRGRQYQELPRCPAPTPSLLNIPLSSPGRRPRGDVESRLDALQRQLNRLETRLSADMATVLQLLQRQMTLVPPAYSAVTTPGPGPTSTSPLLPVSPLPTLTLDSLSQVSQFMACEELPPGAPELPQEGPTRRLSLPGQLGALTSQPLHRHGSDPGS

In order of rising “hERG current change (%, negative = inhibition) at 10uM” value:
1. Cl.N=c1n(CCN2CCCCC2)c2ccccc2n1CC(O)c1ccc(Cl)c(Cl)c1 (stereo not shown)  -105%
2. Cl.N=c1n(CCN2CCCC2)c2ccccc2n1CC(O)c1ccc(Cl)c(Cl)c1 (stereo not shown)  -91.4%
3. COc1ccc(CN2CCN(CC(O)Cn3c4ccccc4c4ccccc43)CC2)cc1 (stereo not shown)  -75.2%
4. COc1ccc(CNCCC(c2ccc(OC(C)C)cc2)C(C)C)cc1OC (stereo not shown)  -74.5%
5. COc1ccc(CNCCC(c2ccc(F)cc2)c2ccc(OC(C)C)cc2)cc1OC (stereo not shown)  -73%
6. CCOc1ccc(NC(=O)c2c(NC(=O)CN3CCN(C)CC3)sc3c2CCC3)cc1  -72.7%
7. COc1ccc(CNCCC(c2ccc(OC(C)C)cc2)c2ccccc2OC)cc1OC (stereo not shown)  -71.3%
8. CCOc1ccc(CN2CCN(CC(O)Cn3c4ccccc4c4ccccc43)CC2)cc1 (stereo not shown)  -70.9%
9. CCNC(=O)/C(=C\c1ccc2c(c1)OCO2)NC(=O)c1ccc(Br)cc1  -69.7%
10. COc1ccc(CNCCC(c2ccccc2)c2ccc(OC(C)C)cc2)cc1OC (stereo not shown)  -69.7%
11. CCOc1ccc(NC(=O)c2c(NC(=O)CNCCN3CCOCC3)sc3c2CCC3)cc1  -69.3%
12. OC(CN1CCN(Cc2ccccc2)CC1)Cn1c2ccccc2c2ccccc21 (stereo not shown)  -67.7%
13. CN(C)CCn1c(=N)n(CC(O)c2ccc(Cl)c(Cl)c2)c2ccccc21.Cl (stereo not shown)  -66.1%
14. Cl.N=c1n(CCN2CCCCC2)c2ccccc2n1CC(O)c1cccc(Br)c1 (stereo not shown)  -63.2%
15. CC1CCN(CC(O)CN2c3ccccc3Sc3ccccc32)CC1 (stereo not shown)  -59.2%
16. CCNC(=O)/C(=C/c1ccc2c(c1)OCO2)NC(=O)c1ccc(Br)cc1  -58.3%
17. CC1CCN(CC(O)Cn2c3ccccc3c3ccccc32)CC1 (stereo not shown)  -54%
18. O=C(CN(Cc1ccco1)C(=O)c1cc(=O)[nH]c2ccccc12)Nc1ccccc1Br  -53.5%
19. CCOc1ccc(C(C(=O)Nc2ccc(F)cc2)N(C(=O)Cn2nnc3ccccc32)C2CC2)cc1 (stereo not shown)  -50.3%
20. COc1ccc(C(C(=O)Nc2ccc(F)cc2)N(C(=O)Cn2nnc3ccccc32)C2CC2)cc1 (stereo not shown)  -45.6%
21. COc1ccc(C(CCNCc2ccc(OC(C)C)cc2)C(C)C)cc1 (stereo not shown)  -39%
22. OC(CN1CCCCC1)Cn1c2ccccc2c2cc(Br)ccc21 (stereo not shown)  -33.1%
23. C=CCNC(=O)/C(=C\c1ccc2c(c1)OCO2)NC(=O)c1ccc(Br)cc1  -30%
24. CN(CC(=O)Nc1ccccc1Br)C(=O)c1ccccc1-c1nc2ccccc2s1  -26.3%
25. COC(=O)c1c(NC(=O)CCN2CCOCC2)sc2c1CCCC2  -26%
26. Cc1ccc(OCCN2CCN(CC(O)Cn3c4ccccc4c4ccccc43)CC2)cc1.O=C(O)C(=O)O (stereo not shown)  -25.1%
27. CCN(CC)CC(O)CN1c2ccccc2Sc2ccccc21 (stereo not shown)  -25%
28. O=CN1CCN(CC(O)Cn2c3ccccc3c3ccccc32)CC1 (stereo not shown)  -23.6%
29. CN(C)S(=O)(=O)c1cccc(NC(=O)COC(=O)c2ccc3c(c2)OCO3)c1  -19.4%
30. CCC(C)N(C(=O)Cn1nnc2ccccc21)C(C(=O)Nc1ccc(F)cc1)c1cccc(OC)c1 (stereo not shown)  -18.8%
31. CCOC(=O)Cc1cc(=O)n2[nH]c(-c3ccccc3)c(-c3ccccc3)c2n1  -18%
32. CC1CCCCC1N1CCN(C(=O)c2cccc(F)c2)CC1.O=C(O)C(=O)O (stereo not shown)  -17.5%
33. O=C(CCCN=C1NS(=O)(=O)c2ccccc21)OCc1cc([N+](=O)[O-])cc2c1OCOC2  -14.7%
34. COc1ccc(C(O)Cn2c(=N)n(CCCN(C)C)c3ccccc32)cc1.Cl (stereo not shown)  -13%
35. CC(C)=CCOc1ccc2ccc(=O)oc2c1  -12.9%
36. O=C(CN(Cc1ccco1)C(=O)c1cc(=O)[nH]c2ccccc12)Nc1ccccc1C(F)(F)F  -12%
37. CCCc1ccc(OCCNC(=O)CC)cc1  -10.9%
38. COc1cc(SC)ccc1C(=O)N(CC(=O)Nc1ccccc1Br)Cc1ccco1  -10.4%
39. CCC(OC(=O)c1ccco1)C(=O)NCc1ccc(OC)cc1 (stereo not shown)  -8.67%
40. Oc1nc(-c2ccc(Br)cc2)n2ccncc12  -8.14%
41. Cl.OC(CN1CCNCC1)Cn1c2ccccc2c2ccccc21 (stereo not shown)  -6.23%
42. CC1CC2=C(C(=O)O1)C(c1ccc(Cl)cc1)Nc1ccccc1N2 (stereo not shown)  -6.21%
43. CC1CCN(C(=O)N2c3ccccc3Sc3ccccc32)CC1  -5.69%
44. COc1ccc(C(C)NC(=S)NCc2ccc(F)cc2)cc1OC (stereo not shown)  -5.63%
45. CCOc1ccc(NC(=O)c2c(NC(=O)CN3CCCC3)sc3c2CCC3)cc1  -3.84%
46. O=C(COC(=O)c1nc(Cl)ccc1Cl)Nc1ccc2c(c1)OCO2  -3.62%
47. CS(=O)(=O)c1ccc(-c2cccc(NC(=O)COc3ccccc3)c2)nn1  -3.45%
48. COc1ccc(CCNC(=O)c2cc3ccccn3n2)c(OC)c1OC  -3.41%
49. Cc1cccc(N(C(=O)c2nsc(Cl)c2Cl)C(C(=O)NC2CCCC2)c2ccc(O)cc2)c1 (stereo not shown)  -2.24%
50. CCC(C)C(NC(=O)OCc1ccccc1)C(=O)OCN1C(=O)c2ccccc2C1=O (stereo not shown)  -2.01%
51. COc1ccc(CN(CCC(c2ccccc2)c2ccc(OC(C)C)cc2)C(=O)CCl)cc1OC (stereo not shown)  -1.82%
52. O=C(Nc1ccccc1C(=O)NCc1cccnc1)c1cccc([N+](=O)[O-])c1  -1.36%
53. O=C(CN1CCCC1)Nc1sc2c(c1C(=O)Nc1ccc(Br)cc1)CCC2  -1.29%
54. CCC(C)n1c(=S)[nH]c2ccccc2c1=O (stereo not shown)  -0.621%
55. Cc1ccc2c(c1)N(CCC(=O)NCCCOC(C)C)C(=O)C(C)O2 (stereo not shown)  -0.496%
56. Cc1ccc(-c2csc(NC(=O)CCNC(=O)c3ccccc3Cl)n2)cc1  1.5%
57. COc1ccc(OC)c(NC(=S)NCCC(c2ccccc2)c2ccccc2)c1  1.73%
58. CCCN1C(=O)/C(=C/c2nc3ccccc3c(=O)[nH]2)c2ccccc21  1.75%
59. C/C(NC(=O)c1ccccc1)=C1/C(=O)CC2C1C2(C)C (stereo not shown)  2.15%
60. OC(CN1CCOCC1)Cn1c2ccccc2c2ccccc21 (stereo not shown)  2.42%
61. OC(CN1CCCCC1)Cn1c2ccccc2c2ccccc21 (stereo not shown)  3.16%
62. CCOCCCNCc1ccc(OC)c(OC)c1.O=C(O)C(=O)O  3.24%
63. CN1CCN(CC(O)Cn2c3ccccc3c3ccccc32)CC1.O=C(O)C(=O)O (stereo not shown)  3.46%
64. Cc1c(O)c(S(=O)(=O)c2ccccc2)c(=O)n(-c2ccccc2)c1-c1ccccc1  3.84%
65. COc1ccc(CNCCCO)cc1OC  4.57%
66. CCOc1cc(S(=O)(=O)Nc2ccc(Cl)cn2)ccc1Cl  5.67%
67. COC(=O)c1sc(NC(=O)COc2ccc(OC)cc2)nc1C  6.37%
68. Cl.N=c1n(CCO)c2ccccc2n1CCN1CCCCC1  6.77%
69. CSc1cc(C)[nH]c(=O)n1  7.05%
70. O=C(Nc1ccc(C(=O)O)cc1)/C(=C/c1ccc2c(c1)OCO2)NC(=O)c1cccc(Br)c1  7.25%
71. O=C(Nc1cccc(C(=O)O)c1)/C(=C/c1ccc2c(c1)OCO2)NC(=O)c1cccc(Br)c1  7.35%
72. CC(NC(=O)N(Cc1ccccc1)Cc1ccc2c(c1)OCO2)(C(F)(F)F)C(F)(F)F  7.8%
73. CC(=O)N1CCN(CC(O)Cn2c3ccccc3c3ccccc32)CC1 (stereo not shown)  7.81%
74. COC(=O)c1ccc(-c2c(-c3ccccc3)ncc3cc(F)ccc23)cc1  7.97%
75. Cc1cccc(C(=O)Nc2ccccc2NC(=O)c2cccc(C)c2)c1  8.24%
76. Cc1cc(NC(=O)c2ccc3c(c2)OCCO3)ccc1NC(=O)c1ccco1  8.5%
77. O=C(O)CNC(=O)/C(=C\c1ccc2c(c1)OCO2)NC(=O)c1ccc(Br)cc1  8.77%
78. COc1ccc(CC(=O)NC(C)CCc2ccccc2)cc1OC (stereo not shown)  8.96%
79. OC(CN1CCN(c2ccccc2)CC1)Cn1c2ccccc2c2ccccc21 (stereo not shown)  9.1%
80. COc1ccccc1CN1CCCCC1C(=O)O (stereo not shown)  9.48%
81. O=C(CSc1nc(-c2ccc(F)cc2)cc(C(F)(F)F)n1)NCc1ccco1  10.2%
82. O=C(CCS(=O)(=O)c1ccc(Br)cc1)NC1CCCC1  11.6%
83. CC(C)(C)NC(=O)CSc1nc2ccccc2c(=O)[nH]1  11.7%
84. COc1ccc(CNCCCSc2ncccn2)cc1OC.Cl  11.9%
85. COCc1cc(C)nc2sc(C(=O)Nc3ccc(OC)cc3)c(N)c12  12.5%
86. O=C(Cc1cccc2ccccc12)N1CC[C@@]2(O)CCCC[C@H]2C1  12.5%
87. COC(=O)c1ccccc1NC(=O)c1cnn2cccnc12  13%
88. COC(=O)C1=CN(c2ccc(Cl)cc2)C=C(C(=O)OC)C1c1ccc([N+](=O)[O-])cc1  16.2%
89. COc1ccc(NC(=O)c2c(NC(=O)CNCc3ccco3)sc3c2CCC3)cc1  17.8%
90. N#CCO/N=C(\c1ccccc1)c1ccncc1  18.1%
91. O=C(CNC1CCCCC1)N1CCC2(CC1)OCCO2.O=C(O)C(=O)O  21.4%
92. COc1ccc(C(=O)NCC(=O)N/N=C/c2ccco2)cc1OC  25.9%
93. COc1ccc(/C=C(\NC(=O)c2ccccc2)C(=O)NCCC(=O)O)cc1  26.3%
94. O=C(CC12CC3CC(CC(C3)C1)C2)NC(=S)N1CCCCC1  26.6%
